According to PubChem BioAssay (NCATS):
Records with an inconclusive call do not appear. Values without a mark were called inactive. Active and inactive are the calls of the source. Calls follow the shape of the dose curve; as a rule, active = well fitted activation curve with a large enough effect; inconclusive = small, poorly fitted or top-dose-only effect; inactive = no such curve, though single readings can be large or run the other way.

The molecules below were run against Cellular tumor antigen p53 (Homo sapiens) (UniProt P04637) (assay: Primary qHTS for small molecule compounds that upregulate eGFP-tagged delta133p53alpha (in N-terminal) cells. (AID 2060322; also: nearly all actives have a fitted effect of over 75% in size;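 as to activation: series mostly up to about 56 µM; 0% = DMSO vehicle and 100% = reference activator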)). Settings: NCI-H358 eGFP-delta133p53alpha fluorescence, 24 h; activation: hits give high values.
Cellular tumor antigen p53 (Homo sapiens), sequence (P04637 whole entry, looked up): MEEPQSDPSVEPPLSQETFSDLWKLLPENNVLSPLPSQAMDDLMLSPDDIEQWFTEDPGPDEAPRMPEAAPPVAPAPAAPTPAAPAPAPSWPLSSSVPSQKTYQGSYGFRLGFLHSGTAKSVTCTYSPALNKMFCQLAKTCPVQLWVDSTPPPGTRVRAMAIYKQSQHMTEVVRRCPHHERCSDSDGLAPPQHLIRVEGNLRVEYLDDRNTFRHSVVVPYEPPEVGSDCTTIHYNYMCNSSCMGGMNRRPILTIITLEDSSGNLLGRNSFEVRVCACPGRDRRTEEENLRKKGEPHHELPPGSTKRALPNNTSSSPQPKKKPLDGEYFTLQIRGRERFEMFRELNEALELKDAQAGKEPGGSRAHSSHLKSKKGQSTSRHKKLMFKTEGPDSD
Outline: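 NCI-H358 cells pre-induced 24 h with 10 ng/ml doxycycline to express N-terminal eGFP-delta133p53alpha, then dosed 24 h at 37C without doxycycline; fixed, Hoechst-stained, GFP intensity by laser scanning cytometry, normalized to DMSO (0%) and 57.5 uM 5-azacytidine (100%).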
Potency is read from the fitted curve at half-maximal effect.

| SMILES | activation [%] | Potency |
| --- | --- | --- |
| Cc1c(C)n(CCN(C)C)c2ccc(C(=O)OCCN(C)C)cc12 | -11.9 | – |
| CC(=O)c1ccc(O)c(C(N)=O)c1 | -19.8 | – |
| O=C(CS(=O)Cc1ccco1)NCC=CCOc1cc(CN2CCCCC2)ccn1 (stereo not given) | 38.6 | – |
| NC(=O)c1ncn([C@@H]2O[C@H](CO)[C@@H](O)[C@@H]2O)n1 | -6.05 | – |
| CCCCN1CCCC1C(=O)Nc1c(C)cc(C)cc1C (stereo not given) | 27.6 | – |
| COC(=O)/C=C\C(=O)OC | -9.6 | – |
| NC(=O)NC1NC(=O)NC1=O (stereo not given) | -17.5 | – |
| Cc1ccc(/C=N/n2c(-c3ccccc3)csc2=S)cc1 | 24.3 | – |
| CC(C)(Oc1ccc(Cl)cc1)C(=O)OCCCOC(=O)C(C)(C)Oc1ccc(Cl)cc1 | -6.69 | – |
| CCOC(=O)C(=O)CCCCCCl | -5.02 | – |
| C=C1CCC2[C@](C)(CO)C(O)CC[C@]2(C)C1CC=C1C(=O)OCC1O (stereo not given in full) | -28.9 | – |
| O=c1[nH]c(=O)n([C@H]2C[C@@H](O)[C@@H](CO)O2)cc1C=CBr | 11.1 | – |
| Oc1cc(O)cc(C=Cc2ccc(O)c(O)c2)c1 | 8.33 | – |
| O=c1cc[nH]c(=S)[nH]1 | 7.34 | – |
| CC(C)(C)C(=O)OCOC(=O)[C@@H]1N2C(=O)[C@@H](NC(=O)[C@H](N)c3ccccc3)[C@H]2SC1(C)C | 7.53 | – |
| O=C(O)c1ccc(S(=O)(=O)N(Cl)Cl)cc1 | 20.9 | – |
| CCC(=O)OCC(=O)[C@@]1(OC(=O)CC)[C@@H](C)C[C@@H]2[C@H]3CCC4=CC(=O)C=C[C@]4(C)[C@@]3(F)[C@@H](O)C[C@@]21C | 3.16 | – |
| CC(=O)N(CC(O)CN(C(C)=O)c1c(I)c(C(=O)NCC(O)CO)c(I)c(C(=O)NCC(O)CO)c1I)c1c(I)c(C(=O)NCC(O)CO)c(I)c(C(=O)NCC(O)CO)c1I (stereo not given) | -16.7 | – |
| CC(C)=CCC[C@@](C)(O)[C@H]1CC=C(C)CC1 | 18.6 | – |
| C[C@H](NCc1ccc(OCc2cccc(F)c2)cc1)C(N)=O | – | 24.3 µM (active) |

| SMILES | activation [%] | Potency |
| --- | --- | --- |
| Cc1ccc([C@@H]2O[C@H](CO)[C@@H](O)[C@H](O)[C@@H]2O)cc1Cc1ccc(-c2ccc(F)cc2)s1 | -12.3 | – |
| Nc1ccncc1N | 21.8 | – |
| O=C1Nc2cc(Cl)ccc2Oc2ccccc21 | -1.69 | – |
| O=C(Nc1ncc([N+](=O)[O-])s1)c1cccs1 | 10 | – |
| Cc1ccnc(NS(=O)(=O)c2ccc(N)cc2)n1 | -10.9 | – |
| CC[C@]12CCCN3CCc4c(n(c5ccccc45)[C@@](O)(C(=O)OC)C1)[C@@H]32 | 5.02 | – |
| C[C@@H]1CN(CCCn2c3ccccc3c3ccccc32)C[C@H](C)N1 | 16.4 | – |
| CC(C)(C)CC(=O)OCC(=O)[C@@]1(O)CC[C@H]2[C@@H]3CCC4=CC(=O)C=C[C@]4(C)[C@H]3[C@@H](O)C[C@@]21C | -9.21 | – |
| O=C(NCC(O)CO)c1c(I)c(C(=O)NCC(O)CO)c(I)c(N(CCO)C(=O)CO)c1I (stereo not given) | -8.37 | – |
| CC1CCC2(OC1)OC1CC3C4CCC5C[C@@H](O[C@@H]6O[C@H](CO[C@@H]7OC[C@@H](O)[C@H](O)[C@H]7O)[C@H](O)[C@H](O)[C@H]6O)CC[C@]5(C)C4CC[C@]3(C)C1C2C (stereo not given in full) | 8.4 | – |
| Nc1ncn([C@@H]2O[C@H](CO)[C@@H](O)[C@@H]2O)c(=O)n1 | 26.1 | – |
| Nc1c(CC(=O)O)cccc1C(=O)c1ccc(Br)cc1 | -3.95 | – |
| Cc1cccc(C)c1NC(=O)CN1CCCC1 | 10 | – |
| OCc1ccccc1O | -1.69 | – |
| Cc1ccc2c(Cl)cc(Cl)c(O)c2n1 | 7.34 | – |
| Nc1nc(N)c(-c2ccccc2)s1 | -14.1 | – |
| CCCCCCCCCCCCOCCOCCOCCOCCOCCOCCOCCOCCOCCO | 6.21 | – |
| CCOC(N)=O | -2.82 | – |
| C[C@@H]1C[C@H]2[C@@H]3C[C@H](F)C4=CC(=O)C(Cl)=C[C@]4(C)[C@@]3(F)[C@@H](O)C[C@]2(C)[C@@]1(O)C(=O)CO | -14.1 | – |
| Oc1ccc(CCNCCCCCCNCCc2ccccc2)cc1O | 0 | – |
